The whole screen tested about 310,000 compounds, of which about 1,400 (0.45%) were called active.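 Rule for the calls: active = B-score, a plate-corrected calcium signal, over three deviations above library mean, with baseline fluorescence within five deviations of library mean; inactive = the rest.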 The sample as a whole holds a higher share of actives than the screen did.
These compounds were tested against Regulator of G-protein signaling 4 (Homo sapiens) (UniProt P49798) (assay: blockers of RGS4 function in M3R calcium signaling – cell-based, HEK293 M3R inducible RGS4, calcium flux, primary screen (AID 463165;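 note: RGS4 expression induced by doxycycline in cells with stable M3 receptor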;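 for B-score: B-score is computed from the integrated fluorescence ratio over baseline after carbachol; higher B-score means a larger calcium signal and so more RGS4 inhibition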)). Settings: Fluo-4 calcium flux, at 10 µM, triggered by carbachol at its EC20; active compounds read high.
Sequence of Regulator of G-protein signaling 4 (Homo sapiens) (P49798 whole entry, looked up): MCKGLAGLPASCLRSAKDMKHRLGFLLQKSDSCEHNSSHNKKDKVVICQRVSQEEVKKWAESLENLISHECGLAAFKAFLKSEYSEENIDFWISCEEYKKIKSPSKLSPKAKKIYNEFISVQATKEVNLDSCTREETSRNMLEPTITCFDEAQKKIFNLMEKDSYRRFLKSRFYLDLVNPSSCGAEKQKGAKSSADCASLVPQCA

B-score, active:
CCOc1ccc(NC(=O)C/C(C)=N/NC(=O)Cc2cccs2)cc1 7.41, CNCC(O)c1ccc(O)c(O)c1 (stereo not drawn) 6, COc1ccccc1C1C(C#N)=C(N)Oc2c1c(-c1ccccc1)nn2-c1ccccc1 (stereo not drawn) 8.32, Nc1cccc(-c2cc(-c3ccccc3)nc(-c3cccc(N)c3)n2)c1 5.75, C[C@H](NC(=O)c1nc[nH]c1C(=O)NCC(=O)OC(C)(C)C)c1ccccc1 5.48, COc1cc(Br)cc(/C=N/c2ncn[nH]2)c1O 5.03, Brc1ccc(-c2csc(N/N=C/c3cccnc3)n2)cc1 7.99, Cc1nn2c(=O)cc(COC(=O)c3ccc(NC(=O)C(C)(C)C)cc3)nc2s1 17.9, COc1cc(/C=C2/C(=O)NN(c3cccc(Cl)c3)C2=O)cc(Br)c1O 5.61, Cc1ccc(Sc2cc(N3CCOCC3)nc(-c3ccccc3)n2)cc1 8.43, CCOC(=O)C1=NN(c2ccc(Cl)cc2)/C(=C/C2=NCCc3cc(OC)c(OC)cc32)S1 4.81, O=[N+]([O-])c1cc(Cl)cc(/C=N/NC(=S)Nc2cc(S(=O)(=O)N3CCOCC3)ccc2Cl)c1O 6.74, O=C(Nc1ccc(Cl)cc1)OCc1cc(-c2ccccc2)on1 6.27, CS(=O)(=O)N(CC(O)Cn1c2ccccc2c2ccccc21)c1cccc2ccccc12 (stereo not drawn) 7.61

B-score, inactive:
COc1cc2c(cc1OC)C(Nc1ccc(S(N)(=O)=O)cc1)=NC(C)(C)C2, C=CCNC(=O)CCCC(=O)NCC=C, Nc1ccccc1SCc1cc([N+](=O)[O-])cc2c1OCOC2, COc1cccc(NC(C)=[N+](C)CCNS(=O)(=O)c2ccc(Cl)cc2)c1, CN=C(NC#N)NCCSCc1nc[nH]c1C, CCOC(=O)c1ccc(NC(=O)c2cccnc2)cc1, COCCc1nn2c(=O)cc(COC(=O)c3cc(OC)c(OC)c(OC)c3)nc2s1, OCCCC1CCCCN1Cc1nc(Cc2ccccc2Cl)no1 (stereo not drawn), C#CCOc1ccccc1/C=C1/C(=O)ON=C1C, CS(=O)(=O)c1ccc(C(=O)OCC(=O)NNC(=O)COc2ccc(Cl)cc2)cc1, COC(=O)NNC(=O)C1CCC(C)CC1 (stereo not drawn), CC(=O)Nc1cccc(-c2nc3ccccc3s2)c1C, CCCCN1C(=O)CC(N2CCOCC2)C1=O (stereo not drawn), O=C(Nc1ccc(F)cc1)N1CCCC(c2nc3c(nnn3Cc3ccccc3Cl)c(=O)[nH]2)C1 (stereo not drawn), Cn1c(SCC(=O)N2CCCC2)nnc1-c1cccs1, FC(F)(F)c1ccc(-n2cn[nH]c2=S)cc1, O=C(NCc1ccc(F)cc1)C1CCC(CNc2c(N3CCOCC3)c(=O)c2=O)CC1 (stereo not drawn), CCOC(=O)c1c(NC(C)=O)sc2c(O)c(Br)ccc12, CC(C)=CCCC1(C)C=Cc2c(ccc3c2[nH]c2cc(O)c(C)cc23)O1 (stereo not drawn), O=C(O)C1C2C=CC(O2)C1C(=O)NCCc1cccc(Cl)c1 (stereo not drawn), O=C(O)c1ccc2c(=O)n3c(nc2c1)/C(=C/c1ccc(OC(F)F)cc1OC(F)F)CC3, Cc1ccc(NC(=O)N2CCC(c3nc4c(nnn4Cc4c(F)cccc4Cl)c(=O)[nH]3)CC2)cc1, O=C(CSC1=NS(=O)(=O)c2cc(F)ccc2N1)Nc1ccccc1F, CCc1ccc(N(C(=O)c2csnn2)C(C(=O)NC2CCCCC2)c2ccncc2)cc1 (stereo not drawn), COc1cccc(OC)c1C(=O)Nc1ccc(Cc2ccncc2)cc1, CCCCNC(=O)N(O)C1N(/N=C/c2ccc(N(C)C)cc2)C(=S)SC1(C)C (stereo not drawn), CCc1nn(CCCC(=O)NCc2ccc(C)cc2)c(=O)c2cc3occc3n12, COc1ccc(-c2csc(NC(=O)COC(=O)c3ccc(Br)o3)n2)cc1, CCOc1ccc(OCC)c(NC(=O)CCS(=O)(=O)c2ccc(C)cc2)c1, O=S(=O)(Cc1cc(Sc2ccccc2)nc(-c2ccccc2)n1)c1ccccc1, Brc1ccc(-c2csc(N/N=C/c3ccc4c(c3)OCO4)n2)cc1, CCOc1ccc(S(=O)(=O)Nc2nc3cc(OC)ccc3s2)cc1, CN1C(=O)/C(=C\c2ccc(-c3ccccc3)o2)SC1=S, Cn1c(N2CCOCC2)c(C=O)c2ccccc21, COc1cc(/C=N/O)cc(Br)c1OCc1cccc(Cl)c1, CC(=O)Nc1ccc(S(=O)(=O)Nc2cccc(NC(=O)C(C)(C)C)c2)cc1, Cc1ccccc1Nc1nc(-c2cccnc2)cs1, O=C(Nc1ccccc1)OCc1cn(-c2ccc(Cl)cc2)nn1, S=c1[nH]nc(-c2cccs2)n1/N=C/c1cccs1, CC(=O)c1ccc2c(c1)c1ccccc1n2CC(C)C, CCCCOc1ccc(C(=O)N/C(=C/C=C/c2ccccc2)C(=O)N2CCOCC2)cc1, Cc1cccc(-c2nnc(SCC(=O)O)n2Cc2ccccc2)c1, O=C(CSc1ncn[nH]1)N/N=C/c1ccc(F)cc1, O=C(C1CCC(=O)N(C2CC2)C1)N1CCN(c2ccc(Cl)cc2)CC1 (stereo not drawn), COc1cc2c(cc1OC)C(C(C)C)=NC(C)(C)C2, COc1cccc(Nc2nc(N)c([N+](=O)[O-])c(NCc3ccco3)n2)c1, COc1ccc(Nc2ccc([N+](=O)[O-])cn2)cn1, NS(=O)(=O)c1ccc(CCNC(=O)c2ccc([N+](=O)[O-])cc2[N+](=O)[O-])cc1, NC(=O)NC(=O)CSc1nc2cc([N+](=O)[O-])ccc2n1-c1cccc(C(F)(F)F)c1, CC(CO)NCC12CC3CC(CC(C3)C1)C2 (stereo not drawn), Cc1nc(Nc2ccc(S(=O)(=O)N3CCCC3)cc2)c2nnn(Cc3ccccc3)c2n1, Cc1cc(NC(=O)CSc2nc(C(C)C)nc3sc4c(c23)CCC(C)C4)no1 (stereo not drawn), O=c1c(-c2cccc(Cl)c2)c[nH]n1-c1ccccc1, Cc1ccc2nc(-c3ccc(NC(=O)CN(C)S(=O)(=O)c4ccccc4)cc3)sc2c1
